Screening results: PubChem BioAssay, National Center for Advancing Translational Sciences (NCATS)
Compounds with a hit are over-represented: about 5.7% of the library has one in this group of screens.
A549 viability = counter-screen for Nrf2 inhibitors: cytotoxicity in A549 cells; 390,000 tested, 0.16% active; Potency, µM (series often up to 46 µM), for inactives: top-dose activity change, negative = cytotoxicity, most hits filed as inhibitors; A549 ARE-Fluc cells, CellTiter-Fluor viability, 18-24 h; note: potency is the fitted concentration of half-maximal effect
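A549 ARE_Fluc cells in 5% FBS OPTI-MEM were exposed to compounds in concentration-response for 18-24 h at 37 deg C. Viability was read by CellTiter-Fluor fluorescence (Ex 405/Em 525) after 30 min, before the luciferase read.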
KB-3-1 cytotox = KB-3-1 parental cell cytotoxicity; Potency, µM (highest dose often 46.1 µM), most hits filed as cytotoxic; AID 1347075; KB-3-1 viability, CellTiter-Glo ATP luminescence, 72 h; 400,000 tested, 1.4% active; note: potency is the fitted concentration of half-maximal effect; nearly all actives have a fitted effect of over 60% in size
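Parental KB-3-1 adenocarcinoma cells in phenol-red-free DMEM with 10% FBS were pin-treated with compounds at several concentrations, incubated 72 h at 37 °C, and viability read by CellTiter-Glo luminescence; concentration-effect curves were fitted after normalization.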
KB-V1 MDR tox = kills drug-selected multidrug resistant KB-V1 cells | 400,000 tested, 3.4% active | KB-V1 MDR cells viability, CellTiter-Glo, 72 h | Potency, µM (highest dose often 46.1 µM), most hits filed as cytotoxic; note: potency is the fitted concentration of half-maximal effect; nearly all actives have a fitted effect of over 60% in size
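Potencies derive from concentration-effect curves fitted to normalized luminescence (CellTiter-Glo) of KB-V1 cells treated for 72 h at 37 degrees C in phenol-red-free DMEM containing 10% FBS.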
Nrf2 inh = inhibitors of Nrf2 signaling; A549 ARE-Fluc reporter, luciferase luminescence, 18-24 h; Potency, µM (top dose mostly 46 µM), for the others: top-dose activity change, negative = inhibition, hits mostly inhibitors; 360,000 tested, 2.1% active; note: potency is the fitted concentration of half-maximal effect; nearly all actives have a fitted effect of over 60% in size
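Cells were seeded and rested 2 h, then exposed to compounds for 18-24 h. CellTiter-Fluor was read first as a viability measure. BugLite was added 15 min before the final luminescent read of ARE-luciferase activity in A549 cells.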
Giardia kill = Giardia lamblia killing; Giardia lamblia trophozoite viability; activity change, % at 7.66 µM, hits read low; 340,000 tested, 0.15% active; in the data active = activity change below about -80%; inconclusive = between about -30% and that limit;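 note: parasites exposed to compound for two days anaerobically before the ATP read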
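Each well holds 100 Giardia trophozoites and compound. After two days (48 hrs) at 37 deg C in anaerobic conditions, ATP is quantified by luminescence.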
PI4K2A inh = blocks human PI4K2A kinase activity; Q9BTU6; activity change, negative = inhibition, % at 76.9 µM; 420,000 tested, 0.13% active; purified PI4K2A, ADP-Glo luminescence, 1 h; stronger effect = lower value; in the data active = activity change below about -50%; inconclusive = mostly about -30% to -49%;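 note: -100% = wells without enzyme as full effect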
Target sequence (Q9BTU6 whole entry, looked up): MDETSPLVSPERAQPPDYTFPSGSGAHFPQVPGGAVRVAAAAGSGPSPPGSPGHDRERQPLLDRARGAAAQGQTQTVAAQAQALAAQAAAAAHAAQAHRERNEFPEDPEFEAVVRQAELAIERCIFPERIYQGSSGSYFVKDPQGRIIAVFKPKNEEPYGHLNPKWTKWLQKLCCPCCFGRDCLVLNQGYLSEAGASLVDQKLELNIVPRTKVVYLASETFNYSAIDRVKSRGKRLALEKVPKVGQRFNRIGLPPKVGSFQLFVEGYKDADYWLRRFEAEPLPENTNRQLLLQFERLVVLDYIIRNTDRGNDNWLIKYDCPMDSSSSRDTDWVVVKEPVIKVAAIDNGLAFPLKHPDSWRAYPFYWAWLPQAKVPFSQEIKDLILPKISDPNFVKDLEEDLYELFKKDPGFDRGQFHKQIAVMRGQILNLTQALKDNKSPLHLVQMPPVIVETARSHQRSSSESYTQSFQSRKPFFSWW
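Compounds are screened against recombinant PI4K2A using PI as substrate and ATP, the latter dispensed at 300 microM. Reactions run one hour at ambient temperature before ADP-Glo detection; full inhibition defined by wells lacking enzyme.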
An asterisk follows results filed as active; i = inactive; ? = inconclusive; / = no result given. Unless noted, calls come from the whole dose curve; as a rule, active = well fitted curve in the direction sought with a large enough effect; inconclusive = small, poorly fitted or top-dose-only effect, or another doubt; inactive = no such curve, though single readings can be large; an effect the other way counts as inactive or inconclusive. Unless noted, % is set by controls: 0 for no effect and ±100 for the full control effect.

SMILES	A549 viability	KB-3-1 cytotox	KB-V1 MDR tox	Nrf2 inh	Giardia kill	PI4K2A inh
O=C(Nc1c2c(nn1-c1ccc(F)cc1)CS(=O)(=O)C2)C12CC3CC(CC(C3)C1)C2	-3%	i	23µM*	0%	-11	4
CCCCCn1c(CN(C)Cc2ccccc2)nc2c1c(=O)n(C)c(=O)n2C	-20%	18µM*	2.3µM*	18µM*	-1	-2
CC(C)CCNC(=S)Nc1ccc([N+](=O)[O-])cc1	?	?	?	?	13	2
Cc1cccc(N2CCN(C(=O)Cn3cccc3C(=O)c3ccccc3)CC2)c1C	?	?	16µM*	?	3	-1
CCOc1ccc(NC(=O)N2CCN(Cc3ccc4c(c3)OCO4)CC2)cc1	7%	i	i	-4%	8	-3
CC1=NN(c2cccc([N+](=O)[O-])c2)C(=O)C1	2%	i	i	8%	-21	-50*
Cc1ccccc1NC(=O)c1ccc(CN2CCc3ccccc3C2)cc1	0%	10µM*	?	?	-20	-2
O=C(COc1ccc(-c2ccccc2)cc1)N1CCN(S(=O)(=O)Cc2ccccc2)CC1	0%	3.7µM*	4.6µM*	-1%	33	-3
Cc1cc2c(s1)c1cnn(Cc3cc(OC(F)(F)F)ccc3F)c(=O)c1n2C	1%	/	/	-3%	/	/
O=C(O)c1cccc(C(=O)Cc2ccccc2)c1	-3%	i	i	2%	-20	-71*
Cc1ccc(Nc2c(-c3ccc(C)s3)nc3cccc(C)n23)cc1	-2%	/	/	?	-11	/
CC(C)OC(=O)c1cc(C(=O)OC(C)C)cc([N+](=O)[O-])c1	/	/	/	/	/	i
Cc1nonc1OCCNC(=O)C12CC3CC(CC(C3)C1)C2	-2%	i	23µM*	4%	-4	1
COc1ccc(C(=O)/C=C/c2ccc(OC)c(CN3CCOCC3)c2)cc1	-2%	?	15µM*	6%	?	1
O=S1(=O)c2ccc(Br)cc2OC[C@@H](Cc2ccccc2)N1Cc1cn(CCC2OCCCO2)nn1	/	/	/	/	/	1
Cc1ccc(-c2nn(-c3ccc(F)cc3F)c3c2cnc2c(F)cccc23)cc1	1%	i	i	/	/	-1
Cc1cccc(Nc2nc(N)c([N+](=O)[O-])c(N3CCCC(C)C3)n2)c1 (centres undefined)	-18%	?	?	16µM*	3	-3
CC(=O)N1N=C(c2cccc(NS(=O)(=O)c3ccc(C)cc3)c2)CC1c1ccco1 (centres undefined)	?	?	i	23µM*	5	-4
CN(C)C(=O)CSc1nnc(-c2ccco2)n1-c1ccccc1	-3%	i	i	3%	5	-1
CC(C)n1cnc2c(Nc3cccc(Cl)c3)nc(NCCCO)nc21	?	i	i	?	-4	3
COc1ccc(Nc2ccc3cc(S(=O)(=O)N4CCCC4)ccc3n2)cc1Cl	-25%	i	i	26µM*	/	5
Cc1nc(-n2[nH]c3c(c2=O)CCCC3)[nH]c(=O)c1Cc1ccccc1	?	?	2.6µM*	?	-12	0
Cc1ccc(NC2=CC(=O)CC(C)(C)C2)cc1C	2%	i	16µM*	12%	-6	0
COc1ccc(CC(=O)N(Cc2ccccc2)c2ccccc2C(=O)Nc2cc(OC)ccc2OC)cc1	/	/	/	/	/	-3
CCC(C)NC(=O)c1c(N)n(/N=C/c2ccccn2)c2nc3ccccc3nc12 (centres undefined)	?	i	21µM*	?	17	-9
COC(=O)[C@]12C[C@H](CC(=O)NCc3cccs3)C(=O)N(Cc3cccc4ccccc34)C1=C[C@H](C1CCCC1)O[C@@H]2C	/	/	/	/	/	2
COc1ccc(NC(=O)COc2cccc3c2OC(C)(C)C3)cc1OC	-10%	i	i	18µM*	-7	2
S=C(NCCc1ccccc1)Nc1ccc(Br)cc1	2%	?	18µM*	?	19	3
COC(=O)[C@]12C[C@H](CC(=O)NCc3ccc(C)o3)C(=O)N(Cc3cccc4ccccc34)C1=C[C@H](C(C)(C)C)O[C@@H]2C	/	/	/	/	/	-5
